PTHR1 agonist – qHTS for PTHR1 Agonists: Primary Screen; hit rate 0.075% among 410,000; AID 743266, 2014; Potency, µM (doses to about 115 µM), without a hit: at the highest dose activation, usual class: activators; HEK293 GP2 PTHR1 cells, GloSensor cAMP luminescence, 1 h; also: potency is read from the fitted curve at half-maximal effect; nearly all actives have a fitted effect of over 55% in size
Target sequence (Q03431 whole entry, looked up): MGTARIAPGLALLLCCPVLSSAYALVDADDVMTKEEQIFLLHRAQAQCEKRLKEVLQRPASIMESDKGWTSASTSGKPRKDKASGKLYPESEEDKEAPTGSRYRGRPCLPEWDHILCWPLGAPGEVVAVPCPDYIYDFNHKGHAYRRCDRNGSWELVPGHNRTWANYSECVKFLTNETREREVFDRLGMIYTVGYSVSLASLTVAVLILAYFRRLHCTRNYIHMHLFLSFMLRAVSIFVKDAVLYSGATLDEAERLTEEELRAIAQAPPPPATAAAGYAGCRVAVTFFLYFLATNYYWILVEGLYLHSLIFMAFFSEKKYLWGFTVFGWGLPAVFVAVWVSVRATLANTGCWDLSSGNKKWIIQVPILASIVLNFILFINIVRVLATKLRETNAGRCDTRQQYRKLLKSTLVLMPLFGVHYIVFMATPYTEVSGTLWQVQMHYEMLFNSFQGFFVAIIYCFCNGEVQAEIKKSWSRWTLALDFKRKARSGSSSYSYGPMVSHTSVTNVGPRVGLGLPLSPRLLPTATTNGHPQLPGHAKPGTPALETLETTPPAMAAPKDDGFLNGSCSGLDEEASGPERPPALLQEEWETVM
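HEK-293-derived GP2 cells expressing PTHR1 and a GloSensor cAMP reporter, 3,000/well, plated overnight, given luciferin plus IBMX (each 0.5 mM as added) for 1 h at 37 °C, then compound for 1 h at 37 °C. Luminescence was read after 15 min at room temperature.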
GLP1R ag – qHTS of GLP-1 Receptor Agonists; Glucagon-like peptide 1 receptor (Homo sapiens), P43220; HEK293 GLP-1R CRE-luciferase, luminescence, 4-6 h; cells express a hypersensitive GLP-1R form; Potency, µM (highest dose often 45.6 µM), for inactives: at the highest dose activation, actives largely listed as activators; hit rate 0.007% among 380,000; AID 624172, 2012; also: potency is read from the fitted curve at half-maximal effect; % of control where 0% means no effect
GLP1R cytotox – qHTS of GLP-1 Receptor Inverse Agonists: Cytotox Screen; hit rate 0.13% among 410,000; Potency, µM (titrated, usually from 38.3 µM), inactives show at the top dose activity change, negative = inhibition, actives largely listed as inhibitors; HEK293 cAMP-luciferase reporter cells, luminescence, 24 h; AID 624418, 2012;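 also: loss of luciferase light is scored as toxicity; potency is read from the fitted curve at half-maximal effect; % is scaled to controls: 0 for no effect and ±100 for the full control effect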
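Here, cytotoxicity is scored as loss of luminescence. The MLSMR collection was tested on cells seeded in medium containing 10% Nu serum, with a 24 hr compound exposure preceded by 12 hours of culture.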
GLP-1R inv ag – qHTS of GLP-1 Receptor Inverse Agonists (Inhibition Mode); hit rate 1.6% among 410,000; Glucagon-like peptide 1 receptor (Homo sapiens), P43220; HEK293 GLP-1R CRE-luciferase, luminescence, 24 h; GLP-1R form is constitutively active; Potency, µM (series often up to 38.3 µM), without a hit: top-dose activity change, negative = inhibition, most hits filed as inhibitors; also: potency is read from the fitted curve at half-maximal effect; % is scaled to controls: 0 for no effect and ±100 for the full control effect; nearly all actives have a fitted effect of over 55% in size
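Stable HEK293 clone (constitutively active GLP-1R + cAMP-response luciferase); 200 cells/uL plated, 12 h pre-culture, compound 24 hr, 37 deg C/5% CO2; detection reagent 12 min RT; luminescence.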
TSHR antagonist – Antagonists of the Thyroid Stimulating Hormone Receptor: HTS campaign; TSHR-expressing cells, TSH-stimulated cAMP HTRF, 2 h; active compounds read low; hit rate 0.2% among 330,000; activity change, negative = inhibition, % at 11.5 µM; AID 504810, 2011;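 active = activity change below a set negative limit, meaning inhibition stronger than a set level, cut at about -70% in these data; inconclusive = activity change between two set negative limits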; also: % is scaled to controls: 0 for no effect and ±100 for the full control effect
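Antagonism was scored as loss of TSH-driven cAMP in TSHR cells, stimulated with 4nM TSH (EC80) for 2 hours at 37 deg C and detected by homogeneous HTRF competition immunoassay.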
* marks the source's active call; other numbers are inactive results; i = inactive; ? = inconclusive; . = no result given; [ ] = dose if it differs, or a comment. Rows were chosen to be rich in hits. Some 1.8% of all compounds tested hit in one or more screens of this group. Unless noted, calls follow the shape of the dose curve; as a rule, active = well fitted curve in the direction sought with a large enough effect; inconclusive = small, poorly fitted or top-dose-only effect, or another doubt; inactive = no such curve, though single readings can be large; an effect the other way counts as inactive or inconclusive.

SMILES	PTHR1 agonist	GLP1R ag	GLP1R cytotox	GLP-1R inv ag	TSHR antagonist
COc1ccc(-c2noc(COc3cc(C)ccc3C)n2)cc1OC	-26%	.	-8%	?	.
Nc1ccn(C2CO[C@H](CO)O2)c(=O)n1 (some centres undefined)	.	6%	.	.	.
CCN(C(=O)c1cn(-c2ccc(OC)cc2)c(=O)c2ccccc12)c1cccc(Cl)c1	-20%	.	3%	?	.
CCOC(=O)c1cccc(NC(=O)CSc2ncc3c(n2)-c2ccc(Cl)cc2N(Cc2ccccc2)S3(=O)=O)c1	0%	.	4%	?	.
O=C(NCCc1cn2ccccc2n1)c1cc(COc2ccc3ncccc3c2)on1	-41%	1%	-4%	13µM*	-18
Cc1cccc(N2CCN(CC(=O)Nc3ccc(S(=O)(=O)N4CCOCC4)cc3)CC2)c1C	-30%	-4%	1%	11µM*	-13
O=C(Cc1cccc(C(F)(F)F)c1)Nc1ccccc1N1CCCC1	-84%	14%	5%	10µM*	-21
CN1CCN(C(CNS(=O)(=O)c2ccc(Br)cc2)c2ccc3c(c2)OCO3)CC1 (centres undefined)	6%	9%	16%	10µM*	4
CCCC(=O)Nc1ccccc1C(=O)OCc1cc(=O)n2nc(C(C)C)sc2n1	?	.	3%	3%	.
COc1ccc(S(=O)(=O)Nc2ccccc2C(=O)Nc2nc(-c3ccc(F)cc3)cs2)cc1OC	-24%	-13%	13%[1.53 µM]	?	-88*
CCOc1ccc(CCNC(=O)CCOc2cc(C)ccc2C)cc1OCC	0%	17%	22%	?	-9
COCCNc1ccc2cc(S(=O)(=O)N3CCCCC3)ccc2n1	-52%	.	6%	7%	.
CCN1C(N(C)CCc2c[nH]c3ccccc23)=N[C@@H](c2cccc(C(F)(F)F)c2)C(C(=O)OC)=C1C	-25%	-1%	-12%	10µM*	-6
CCC(Oc1ccccc1)C(=O)NC1CCCCCC1 (centres undefined)	-14%	0%	13%	10µM*	-1
COc1ccc(C(=O)NCCN(C)C)c2nc3ccccc3cc12	i	-23%	?	?	.
C=C(C)COc1ccc(-c2ncnc(C(F)(F)F)c2-c2ccc(OC)cc2)c(O)c1	-10%	18%	2%	7.9µM*	1
CCOC(=O)c1ccc(N2C(=O)c3n[nH]c(-c4ccco4)c3C2c2ccccc2OC)cc1 (centres undefined)	-35%	-5%	?	?	.
COc1ccc(NC(=O)NCCCCc2ccccc2)cc1	i	1%	1%	6.3µM*	-20
CCOC(=O)C1(CCOC)CCN(Cc2cccc(OCc3ccccc3)c2)CC1	-59%	-4%	-7%	?	1
CCN(CC)c1ccc(NC(=O)CN(C)Cc2cccs2)cc1	i	14%	-2%	11µM*	-10
COc1ccc(CCC(=O)NCCOc2ccc(C)cc2)cc1	i	2%	-3%	1.8µM*	-2
S=C(NCCC(c1ccccc1)c1ccccc1)Nc1cccc(Cl)c1	-17%[57.5 µM]	-4%	?	11µM*	-29
O=C1NC(=O)C2C3C=CC(C3)C12 (centres undefined)	.	-1%	.	.	.
O=S(=O)(c1ccccc1)N1CCC(O)(CSc2ccc(F)cc2)CC1	-27%	9%	-2%[7.66 µM]	-23%[7.66 µM]	-12
Cc1oc2c(c(C)cc3oc(=O)c(CC(=O)NCc4ccc(F)cc4)c(C)c32)c1C	-19%	.	-8%	13%	.
COc1ccc(Cl)cc1NC(=O)CCCN1C(=O)C(c2ccccc2)Oc2cccnc21 (centres undefined)	-32%	-4%	7%	-28%	.
c1ccc2cc(CSCc3nc4ccccc4[nH]3)ccc2c1	-17%	-2%	?	10µM*	-6
CC1CCCCN1C(=O)c1ccc2c(c1)N(Cc1ccc(F)cc1)C(=O)c1ccccc1S2(=O)=O (centres undefined)	-10%	0%	5%	1%	.
CC(C)c1ccc(-c2nn(-c3ccccc3)cc2C2C(C#N)=C(N)OC3=C2C(=O)CC(C)(C)C3)cc1 (centres undefined)	i	-11%	-30%	13µM*	32
